The values below come from ChEMBL document CHEMBL3433997, “St. Jude Leishmania screening dataset” (2016).

One may read the inhibition as the drop in the measured response relative to a control, in per cent.

The experiment deals with Glucose transporter (Leishmania mexicana) (UniProt O61059). The experiment is described as follows: ST_JUDE_LEISH: Cytotoxicity at 2uM final concentration against transgenic Leishmania Mexicana promastigotes LmGT2 that are glucose transport deficient and complemented with the L. Mexicana glucose transporter 2. Activity is measured by DNA content using SYBR green in vitro. Type of experiment: functional.
For `CC[C@H](C)CNC(=O)c1cncc(-c2cccc(CNCCCc3ccccc3)c2)c1`, the inhibition amounted to 4.25%.

Regarding `COc1ccc2nccc([C@@H](O)CN3CCC(NC(=O)/C=C/c4c[nH]c5c(C)cccc45)CC3)c2c1`, the inhibition was -5.23%.

In the case of `CCOc1cc(OCC)c2ccccc2c1CNCCCCCCNCc1c(OCC)cc(OCC)c2ccccc12`, the inhibition worked out at 56.7%.

With `NCc1ccc(CNCc2ccc(-c3ccc(-c4nc5cc(F)ccc5[nH]4)cc3)cc2)cc1`, the inhibition is 5.05%.

With `CC(C)C[C@@H]1C(=O)N[C@H](C2Cc3ccccc3C2)C(=O)N1[C@@H](C(=O)O)c1ccc(F)cc1F`, the inhibition was determined as 0.39%.

In the case of `COc1ccc(-n2nc(C)cc2C(=O)NCc2ccc(-c3c(C)noc3C)cc2)cc1`, the inhibition is -0.58%.

Turning to `COc1ccc2c(c1)ncn2-c1cc(OCc2ccncc2Br)c(C(N)=O)s1`, the inhibition is 2.35%.

`CN(C)c1ccc(NC(=O)Nc2ccnc3ccc(Br)cc23)cc1`: the inhibition was 0.43%.

`Cc1nnc2sc(-c3cccc(NC(=O)c4ccc(N5CCCCC5)c([N+](=O)[O-])c4)c3)nn12`: the inhibition is -0.5%.

Consider `O=C1COC(c2ccccc2)(c2ccccc2)CN1CC1CCN(Cc2ccc(O)cc2Cl)C1` (stereo not given), for which the inhibition stood at 2.56%.

On to `CC(=O)Nc1ccc2[nH]cc(C3CCN(CC4CCN(C(=O)/C=C/c5ccc(Cl)c(Cl)c5)CC4)CC3)c2n1`, for which the inhibition was -1.1%.

`Cc1nc2ccc(NC(=O)c3cc(S(=O)(=O)N(C)C)ccc3Cl)cc2s1`: the inhibition amounted to 10.1%.

With `CC(C)(CNCCOc1ccc(Cl)cc1)c1nc(-c2ccnc(N)n2)c(-c2ccc(Cl)c(O)c2)[nH]1`, the inhibition was 0.27%.

As to `COc1ccc(NC(=O)Nc2nc3ccccc3s2)cc1N1CCN(C)CC1`, the inhibition turned out to be 5.72%.

In the case of `COc1cc(CNCCCCCCNCc2cc(OC)c(OC)c3ccccc23)c2ccccc2c1OC`, the inhibition stood at 3.2%.

For the compound `COc1ccc(C=NN=c2cc(C)[nH]c3ccccc23)cc1OC`, the inhibition was 2.8%.

On to `CN1CCC(NCc2cccc(-c3ccc(S(=O)(=O)NCCN4CCCC4)s3)c2)CC1`, for which the inhibition is 0.76%.

As to `O=C(NCCCCCN1CCC(c2c[nH]c3ccccc23)CC1)Nc1cccc(I)c1`, the inhibition was 5.88%.

As for `CN1CCCc2ccc(NC(=O)c3ccc(-c4cc(C(F)(F)F)nn4C)s3)cc2C1`, the inhibition was -2.38%.

As to `c1ccc2c(Nc3ccc(Oc4ccc(Nc5c6ccccc6nc6ccccc56)cc4)cc3)c3ccccc3nc2c1`, the inhibition was -1.82%.

Regarding `CC(C)c1cn2c3c(cc(C(=O)N[C@@H](Cc4ccccc4)[C@H](O)CNC4CCCCC4)cc13)N(C)S(=O)(=O)CC2`, the inhibition is -2.44%.

Consider `CCOc1ccc(Br)cc1/C=C/C(=O)Nc1ccc2c(c1)CCCN(C)C2`, for which the inhibition came out at 11.8%.

`CSC1=NC(=Nc2ccccc2C)C2(CCC(C(C)(C)C)CC2)N1c1ccccc1Cl` (stereo not given): the inhibition is -2.88%.

For the compound `CN=C(N)c1ccc(NC(=O)C=Cc2ccc(C(=O)Nc3ccc(C(N)=NC)cc3)cc2)cc1`, the inhibition was found to be 4.6%.

Regarding `Cc1cc(NCc2ccccc2)nc2cc(O)ccc12`, the inhibition is 7.14%.

For the compound `O=C(Nc1ccc(Oc2cccnc2)cc1)C1CCN(Cc2cc(Cl)ccc2O)CC1`, the inhibition amounted to 1.47%.

`CC(CN(C)C)C(=O)Nc1ccc(-c2ccc(-c3nc4cc(F)ccc4[nH]3)cc2)cc1` (stereo not given): the inhibition stood at 2.85%.

Regarding `CC(C)[C@@H](NC(=O)NC1CCC(CCN2C3CCC2CC(OC(=O)C(CO)c2ccccc2)C3)CC1)C(O)(c1ccccc1)c1ccccc1` (stereo not given in full), the inhibition is 4.86%.

As for `CCC1CN2CCc3c([nH]c4ccccc34)[C@@H]2C[C@@H]1CC1NCCc2cc(OC)c(OC)cc21` (stereo not given in full), the inhibition is -1.42%.

Consider `CCc1cn(CCS(C)(=O)=O)c2ccc(C(=O)N[C@@H](Cc3ccccc3)[C@H](O)CNC(C)(C)CCCC(C)C)cc12`, for which the inhibition came to 6.22%.

Regarding `CSC1=NC(C)(C)CC2(CC(c3cccc(C)c3)c3cc(Cl)c(O)cc3O2)N1` (stereo not given), the inhibition came out at 0.47%.

On to `CCc1n[nH]c(C(=O)Nc2cccc(N3CCCC3)c2)c1C`, for which the inhibition was -1.36%.

As for `Cc1ccc(-c2cc(C(=O)Nc3ccc(S(=O)(=O)N4CC(C)OC(C)C4)cc3)[nH]n2)c(O)c1` (stereo not given), the inhibition is 3.48%.

As to `CC1(C)NC(N)=NC(=N)N1OCCCc1cccc(C(F)(F)F)c1`, the inhibition is 1.25%.

With `COc1ccc(Cn2c(Nc3cccc(C(F)(F)F)c3)nc3cc(C(=O)NC(C)C)cnc32)cc1Cl`, the inhibition was found to be 10.9%.

As to `CCNC(=O)Nc1cccc(-c2cccc(-c3nc4cc(C(F)(F)F)ccc4[nH]3)c2)c1`, the inhibition turned out to be 7.55%.

On to `COc1ccc(NC(=O)/C=C/c2ccc(-c3ccc(-c4noc(C)n4)cc3)cc2)cc1OCCN(C)C`, for which the inhibition was 0.27%.

With `COc1ccc(/C=C/C(=O)N2CCc3cc4nccc(N5CCN6CCC[C@H]6C5)c4cc32)cc1`, the inhibition is 4.53%.

For the compound `O=C(Nc1ccc2c(c1)CNCC2)c1ccc(-c2ccc(Cl)cc2)cc1`, the inhibition stood at 84%.

As to `N#CN1CC[C@@H](OC(=O)N[C@@H]2C[C@H]2c2ccccc2)C1`, the inhibition is 4.43%.
